Our source for the activation and Potency values is PubChem BioAssay (NCATS).

“And” between values parts separate entries of the source, which are not always exact repeats. Equal entries are not always repeated. Results filed as inconclusive are left out. Unmarked numbers belong to inactive results. The source made the active and inactive calls. Calls come from the whole dose curve; as a rule, active = well fitted activation curve with a large enough effect; inconclusive = small, poorly fitted or top-dose-only effect; inactive = no such curve, though single readings can be large or run the other way.
Potency is the fitted concentration of half-maximal effect.

Chain of Cellular tumor antigen p53 (Homo sapiens) (P04637 whole entry, looked up): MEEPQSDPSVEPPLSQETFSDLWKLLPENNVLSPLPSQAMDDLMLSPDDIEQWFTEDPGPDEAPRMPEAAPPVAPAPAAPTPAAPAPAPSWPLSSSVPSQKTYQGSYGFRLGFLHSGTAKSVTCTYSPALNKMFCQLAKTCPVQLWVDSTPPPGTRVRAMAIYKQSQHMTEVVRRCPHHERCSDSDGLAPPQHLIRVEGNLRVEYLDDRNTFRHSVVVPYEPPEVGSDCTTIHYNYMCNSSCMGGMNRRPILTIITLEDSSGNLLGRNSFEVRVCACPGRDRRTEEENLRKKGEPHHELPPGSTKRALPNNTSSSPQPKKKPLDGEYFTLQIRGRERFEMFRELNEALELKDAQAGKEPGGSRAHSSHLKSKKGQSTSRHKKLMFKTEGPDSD

The assay has as its target Cellular tumor antigen p53 (Homo sapiens) (UniProt P04637). In words: Primary qHTS for small molecule compounds that upregulate eGFP-tagged delta133p53alpha (in N-terminal) cells. (AID 2060322).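 For activation: series mostly up to about 56 µM; 0% = DMSO vehicle and 100% = reference activator.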 Note: nearly all actives have a fitted effect of over 75% in size. The following applies: NCI-H358 eGFP-delta133p53alpha fluorescence, 24 h; activation: hits give high values. In short, it runs like this: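 NCI-H358 cells pre-induced 24 h with 10 ng/ml doxycycline to express N-terminal eGFP-delta133p53alpha, then dosed 24 h at 37C without doxycycline; fixed, Hoechst-stained, GFP intensity by laser scanning cytometry, normalized to DMSO (0%) and 57.5 uM 5-azacytidine (100%).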
On the technique in general: Quantitative high-throughput screening tests each substance at several concentrations.
For `COc1ccc2cc1Oc1ccc(cc1)C[C@H]1c3cc(c(OC)cc3CCN1C)Oc1c(OC)c(OC)cc3c1[C@H](C2)N(C)CC3`, the activation is -18.2%.
With `O=C(C=Cc1c(C(=O)O)[nH]c2cc(Cl)cc(Cl)c12)Nc1ccccc1`, the activation is 33.2%.
Take `CC(C)(O)[C@H]1CC[C@@](C)([C@H]2[C@@H](O)C[C@@]3(C)[C@@H]4C[C@H](O[C@@H]5O[C@H](CO)[C@@H](O)[C@H](O)[C@@H]5O)[C@H]5C(C)(C)[C@@H](O[C@@H]6OC[C@@H](O)[C@H](O)[C@@H]6O)CC[C@@]56C[C@@]46CC[C@]23C)O1`: the activation was 10.3%.
Turning to `COC1=C2C[C@@H](C)C[C@H](OC)[C@@H](O)[C@@H](C)C=C(C)[C@H](OC(N)=O)[C@@H](OC)C=CC=C(C)C(=O)NC(=CC1=O)C2=O`, the activation was -17.1%.
In the case of `N[C@@H](C(=O)N[C@@H]1C(=O)N2C(C(=O)O)=C(Cl)CS[C@H]12)c1ccccc1`, the activation is -19.2% and 26.9%.
Still for that read-out and setting: in the case of `O=C(Nc1ccc([N+](=O)[O-])cc1)Nc1ccc([N+](=O)[O-])cc1` it was -25.9%.
As for `CCc1cc2cc(OC)c(OC)cc2c(Cc2ccccc2)n1`, the activation was -22.6%.
Consider `OCCN1C[C@H](O)[C@@H](O)[C@H](O)[C@@H]1CO`, for which the activation is 24.9%.
Same read-out and setting: under `OCC(CO)N[C@H]1C[C@](O)(CO)[C@@H](O)[C@H](O)[C@H]1O` stands -11.7%.
`CCN1/C(=C/C=C/c2sc3ccccc3[n+]2CC)Sc2ccccc21`: the Potency was 16.9 µM (active).
For the molecule `CN1CCN(c2cc3c(cc2F)c(=O)c(C(=O)O)cn3-c2ccc(F)cc2)CC1`, the activation is 20.1%.
